This is part of a sample that, as a whole, favours compounds with a hit. Of some 83,000 tested, about 20% had one in any assay.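 Negative percent growth values reflect cell death: -40 means 40% of the cells present at the start died, and -100 means all died.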 The source made the active and inactive calls. The calls were made as follows: active = growth percent below 10; inactive = the rest.
Legend:
Test in all cases: NCI-60 one-dose screen, 48 h (100 = growth as untreated, 0 = no growth, -100 = all killed)
Conditions in all cases: 10 µM unless noted
SK-MEL-2 melanoma = tested on: SK-MEL-2 melanoma
EKVX NSCLC = tested on: EKVX NSCLC
SN12C renal = tested on: SN12C renal
UO-31 renal = tested on: UO-31 renal
ACHN renal = tested on: ACHN renal
CAKI-1 renal = tested on: CAKI-1 renal
A498 renal = tested on: A498 renal
CCRF-CEM leukemia = tested on: CCRF-CEM leukemia
MOLT-4 leukemia = tested on: MOLT-4 leukemia
RPMI-8226 leukemia = tested on: RPMI-8226 leukemia
OVCAR-8 ovarian = tested on: OVCAR-8 ovarian
OVCAR-5 ovarian = tested on: OVCAR-5 ovarian
OVCAR-4 ovarian = tested on: OVCAR-4 ovarian
SK-OV-3 ovarian = tested on: SK-OV-3 ovarian
IGROV1 ovarian = tested on: IGROV1 ovarian
OVCAR-3 ovarian = tested on: OVCAR-3 ovarian
HS 578T breast = tested on: HS 578T breast
NCI/ADR-RES ovarian = tested on: NCI/ADR-RES ovarian
SR leukemia = tested on: SR leukemia
TK-10 renal = tested on: TK-10 renal

Measured: growth

COc1cc(CNS(=O)(=O)c2ccc(C)cc2)ccc1OCc1cn(-c2ccccc2)nn1
inactive: SK-MEL-2 melanoma 102% | EKVX NSCLC 87.6% | SN12C renal 93.3% | UO-31 renal 79.5% | ACHN renal 95.1% | CAKI-1 renal 88.5% | A498 renal 59% | CCRF-CEM leukemia 88.9% | MOLT-4 leukemia 88.4% | RPMI-8226 leukemia 67.9% | OVCAR-8 ovarian 93.2% | OVCAR-5 ovarian 97.9% | OVCAR-4 ovarian 56.8% | SK-OV-3 ovarian 97.6% | IGROV1 ovarian 83.7% | OVCAR-3 ovarian 85% | HS 578T breast 86.1% | NCI/ADR-RES ovarian 81.3%

CSc1ccc2c(c1)c(CCN)c(C)n2Cc1ccc(Cl)c(Cl)c1
active: SK-MEL-2 melanoma -66.1% | EKVX NSCLC -86.7% | SN12C renal -80.2% | UO-31 renal -91% | ACHN renal -85.5% | CAKI-1 renal -92.5% | A498 renal -91.8% | CCRF-CEM leukemia -56.2% | MOLT-4 leukemia -64.6% | SR leukemia -61.6% | OVCAR-8 ovarian -60.8% | OVCAR-5 ovarian -58.2% | OVCAR-4 ovarian -93.2% | SK-OV-3 ovarian -91.2% | OVCAR-3 ovarian -88.4% | HS 578T breast -39.2% | NCI/ADR-RES ovarian -87.8%

C#Cc1cccc(NC(=O)c2ccc(NC(=O)C=C)cc2)c1
inactive: SK-MEL-2 melanoma 79.3% [8.25 µM] | EKVX NSCLC 102% [8.25 µM] | SN12C renal 67.5% [8.25 µM] | ACHN renal 63.8% [8.25 µM] | CAKI-1 renal 63.2% [8.25 µM] | A498 renal 40.8% [8.25 µM] | CCRF-CEM leukemia 71.5% [8.25 µM] | MOLT-4 leukemia 76.8% [8.25 µM] | RPMI-8226 leukemia 60.2% [8.25 µM] | OVCAR-8 ovarian 75.9% [8.25 µM] | OVCAR-5 ovarian 86.7% [8.25 µM] | OVCAR-4 ovarian 88.9% [8.25 µM] | SK-OV-3 ovarian 97% [8.25 µM] | IGROV1 ovarian 70.9% [8.25 µM] | OVCAR-3 ovarian 70.5% [8.25 µM] | HS 578T breast 94.2% [8.25 µM] | NCI/ADR-RES ovarian 73.9% [8.25 µM]
active: UO-31 renal -67.2% [8.25 µM]

CCCCCCN(CCCCCC)c1ccc(/C=C2/SC(=O)NC2=O)c(C)c1
inactive: SK-MEL-2 melanoma 83% | EKVX NSCLC 79.1% | SN12C renal 80.7% | UO-31 renal 64.1% | ACHN renal 93.4% | CAKI-1 renal 84.1% | A498 renal 82.9% | CCRF-CEM leukemia 73% | MOLT-4 leukemia 75.1% | RPMI-8226 leukemia 65.5% | OVCAR-8 ovarian 80.6% | OVCAR-5 ovarian 109% | OVCAR-4 ovarian 69.6% | SK-OV-3 ovarian 96.5% | IGROV1 ovarian 83.6% | OVCAR-3 ovarian 86.7% | HS 578T breast 86.8% | NCI/ADR-RES ovarian 86.7%

Cc1nc2ccccc2c(/C=C/c2ccc(Cl)cc2)c1C(=O)/C=C/c1ccc(C(F)(F)F)cc1
active: SK-MEL-2 melanoma -31.9% | EKVX NSCLC -60.1% | SN12C renal -70.7% | UO-31 renal -100% | TK-10 renal -82.8% | ACHN renal -100% | CAKI-1 renal -95.4% | A498 renal -89.5% | CCRF-CEM leukemia 8.6% | MOLT-4 leukemia 0.0825% | RPMI-8226 leukemia -30.7% | OVCAR-5 ovarian -41.6% | OVCAR-4 ovarian -91% | SK-OV-3 ovarian -79.9% | HS 578T breast -17.3% | NCI/ADR-RES ovarian -5.17%

O=C(CS(=O)c1oc(-c2cccs2)nc1S(=O)(=O)c1ccc(Br)cc1)c1ccccc1 (stereo not drawn)
inactive: SK-MEL-2 melanoma 89.3% | EKVX NSCLC 111% | SN12C renal 96.2% | UO-31 renal 80.3% | ACHN renal 94.1% | CAKI-1 renal 90.9% | A498 renal 49.1% | CCRF-CEM leukemia 94.1% | MOLT-4 leukemia 94.2% | RPMI-8226 leukemia 91.8% | OVCAR-8 ovarian 91.4% | OVCAR-5 ovarian 89.2% | OVCAR-4 ovarian 75.2% | SK-OV-3 ovarian 89.8% | IGROV1 ovarian 101% | OVCAR-3 ovarian 103% | HS 578T breast 79.5% | NCI/ADR-RES ovarian 93.8%

CCOC(=O)NCCc1ccccc1
inactive: SK-MEL-2 melanoma 104% | EKVX NSCLC 111% | SN12C renal 99.2% | UO-31 renal 76.3% | ACHN renal 110% | CAKI-1 renal 86% | A498 renal 110% | CCRF-CEM leukemia 116% | MOLT-4 leukemia 90.1% | SR leukemia 74% | OVCAR-8 ovarian 108% | OVCAR-5 ovarian 112% | OVCAR-4 ovarian 121% | SK-OV-3 ovarian 106% | IGROV1 ovarian 85.3% | HS 578T breast 105%

CN1C(=O)CNC(=O)[C@H](NC(=O)c2nc3ccccc3cc2O)CSSC[C@H]1C(=O)NCCCc1nc2ccccc2cc1O
inactive: EKVX NSCLC 85.4% | SN12C renal 73.4% | UO-31 renal 62.6% | ACHN renal 82.3% | CAKI-1 renal 107% | A498 renal 118% | CCRF-CEM leukemia 14.3% | OVCAR-8 ovarian 86.2% | OVCAR-5 ovarian 121% | OVCAR-4 ovarian 96% | SK-OV-3 ovarian 113% | HS 578T breast 90.7% | NCI/ADR-RES ovarian 102%
active: SK-MEL-2 melanoma -12.5% | MOLT-4 leukemia -4.7% | SR leukemia -46.3% | OVCAR-3 ovarian 9.86%

NS(=O)(=O)c1ccc(-n2nc(C(=O)N/N=C\c3ccc(F)cc3)cc2-c2ccc(Br)cc2)cc1
inactive: SK-MEL-2 melanoma 80% | EKVX NSCLC 72.7% | SN12C renal 92.7% | UO-31 renal 75% | ACHN renal 88.2% | CAKI-1 renal 41.8% | A498 renal 31.9% | CCRF-CEM leukemia 74.8% | MOLT-4 leukemia 80.4% | RPMI-8226 leukemia 94.9% | OVCAR-5 ovarian 94.9% | OVCAR-4 ovarian 87.2% | SK-OV-3 ovarian 88.6% | IGROV1 ovarian 73.6% | OVCAR-3 ovarian 82.3% | HS 578T breast 72.1% | NCI/ADR-RES ovarian 67.8%

COc1ccc(-c2cc3c4c(nc5ccccc5c4c2)CC(c2cc(OC)c(OC)c(OC)c2)O3)cc1 (stereo not drawn)
inactive: SK-MEL-2 melanoma 66.3% | EKVX NSCLC 65% | SN12C renal 32.3% | A498 renal 70.4% | CCRF-CEM leukemia 99.1% | MOLT-4 leukemia 102% | RPMI-8226 leukemia 25.1% | OVCAR-8 ovarian 32% | OVCAR-5 ovarian 18.4% | SK-OV-3 ovarian 20.2% | OVCAR-3 ovarian 41.9% | HS 578T breast 13.2% | NCI/ADR-RES ovarian 41.4%
active: UO-31 renal -26.3% | ACHN renal -46% | CAKI-1 renal 1.26% | OVCAR-4 ovarian -9.24%

COc1cc(C(=O)N2N=C(c3ccc(S(C)(=O)=O)cc3)CC2c2ccco2)cc(OC)c1OC (stereo not drawn)
inactive: SK-MEL-2 melanoma 59.1% | EKVX NSCLC 86% | SN12C renal 92.5% | TK-10 renal 106% | ACHN renal 48.5% | CAKI-1 renal 43.7% | A498 renal 76.7% | CCRF-CEM leukemia 42% | MOLT-4 leukemia 41.5% | RPMI-8226 leukemia 44.6% | OVCAR-5 ovarian 89.5% | OVCAR-4 ovarian 84.1% | SK-OV-3 ovarian 84.3% | HS 578T breast 74.9% | NCI/ADR-RES ovarian 63.1%
active: SR leukemia 8.01% | IGROV1 ovarian -2.69% | OVCAR-3 ovarian 5%

COC(=O)Nc1ccc(-c2nc(-c3cccc(OC)c3)c(-c3ccnc(Br)c3)[nH]2)cc1
active: SR leukemia 3.64%
inactive: SK-MEL-2 melanoma 72.1% | EKVX NSCLC 55.5% | SN12C renal 67% | UO-31 renal 38.6% | ACHN renal 53.4% | CAKI-1 renal 52% | A498 renal 48.4% | CCRF-CEM leukemia 34.9% | MOLT-4 leukemia 30.9% | OVCAR-8 ovarian 48% | OVCAR-5 ovarian 85.6% | OVCAR-4 ovarian 51.5% | SK-OV-3 ovarian 88.1% | OVCAR-3 ovarian 70.2% | HS 578T breast 33.4% | NCI/ADR-RES ovarian 45.2%

Clc1ccc2c(c1)N(CCCN1CCCC1)c1ccccc1S2
active: SR leukemia -30.1%
inactive: SK-MEL-2 melanoma 74% | EKVX NSCLC 51.6% | SN12C renal 15% | UO-31 renal 40.1% | ACHN renal 45% | CAKI-1 renal 56% | A498 renal 36.6% | CCRF-CEM leukemia 36.3% | MOLT-4 leukemia 24.2% | OVCAR-8 ovarian 77.1% | OVCAR-5 ovarian 53.8% | OVCAR-4 ovarian 53.6% | SK-OV-3 ovarian 37.2% | OVCAR-3 ovarian 44% | HS 578T breast 42.6% | NCI/ADR-RES ovarian 35.8%

Brc1c[n+](Cc2ccc3ccccc3c2)cn1Cc1ccc2ccccc2c1
inactive: SK-MEL-2 melanoma 17.3% | EKVX NSCLC 60.1% | SN12C renal 37.6% | UO-31 renal 77.4% | TK-10 renal 43.6% | ACHN renal 90.6% | CAKI-1 renal 38.4% | MOLT-4 leukemia 12.6% | SK-OV-3 ovarian 34.9% | NCI/ADR-RES ovarian 97.5%
active: A498 renal -0.664% | CCRF-CEM leukemia 5.13% | RPMI-8226 leukemia -46.3% | OVCAR-4 ovarian -13.2% | IGROV1 ovarian -51% | OVCAR-3 ovarian -4.19% | HS 578T breast -7.66%

O=C1/C(=C/c2ccc(F)cc2)Sc2c(Br)cccc21
inactive: SK-MEL-2 melanoma 63.5% | EKVX NSCLC 87.9% | SN12C renal 62.7% | UO-31 renal 42% | ACHN renal 76.5% | CAKI-1 renal 81.5% | A498 renal 92.9% | CCRF-CEM leukemia 86.2% | MOLT-4 leukemia 81.5% | SR leukemia 50.5% | OVCAR-8 ovarian 64.9% | OVCAR-5 ovarian 101% | OVCAR-4 ovarian 82.3% | SK-OV-3 ovarian 84.1% | OVCAR-3 ovarian 86.3% | HS 578T breast 80.3% | NCI/ADR-RES ovarian 71.9%

O=C(COc1ccc(/C=C2\Cc3ccc(Cl)cc3C2=O)cc1)Nc1nc2ccccc2s1
inactive: SK-MEL-2 melanoma 122% | EKVX NSCLC 117% | SN12C renal 102% | UO-31 renal 69.1% | ACHN renal 94.2% | CAKI-1 renal 92.3% | A498 renal 130% | CCRF-CEM leukemia 73.5% | MOLT-4 leukemia 69.8% | SR leukemia 75.5% | RPMI-8226 leukemia 93.1% | OVCAR-5 ovarian 108% | OVCAR-4 ovarian 109% | SK-OV-3 ovarian 104% | OVCAR-3 ovarian 104% | HS 578T breast 91% | NCI/ADR-RES ovarian 99.2%

Cc1nc(/N=C(\N)NC(=O)Nc2ccccc2Cl)sc1C
inactive: SK-MEL-2 melanoma 45.6% | EKVX NSCLC 48.7% | SN12C renal 42.7% | UO-31 renal 58.1% | ACHN renal 52.3% | CAKI-1 renal 30.9% | CCRF-CEM leukemia 16.4% | MOLT-4 leukemia 43.6% | OVCAR-8 ovarian 33.9% | OVCAR-5 ovarian 51.3% | OVCAR-4 ovarian 55.1% | SK-OV-3 ovarian 45.4% | IGROV1 ovarian 42.8% | OVCAR-3 ovarian 12.1% | HS 578T breast 13.5% | NCI/ADR-RES ovarian 15.7%
active: A498 renal -15.9% | RPMI-8226 leukemia 8.06%

— PubChem BioAssay (NCI)
